Experimental findings from PubChem BioAssay (NCI) are described below.

This is part of a sample that, as a whole, favours compounds with a hit. Of some 83,000 tested, about 20% had one in any assay.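 Each cell line was grown in a 96-well plate and treated with one concentration of compound for 48 hours. Values below 10 were considered active.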 Values without a mark were called inactive. Activity calls are given as the source filed them.

Test systems include NCI-H23 lung; NCI-H226 lung; NCI-H322M lung; HOP-62 NSCLC; NCI-H460 lung; HOP-92 NSCLC; NCI-H522 lung; A549/ATCC NSCLC; 786-0 renal; COLO 205 colon; DU-145 prostate; K-562 leukemia; MALME-3M melanoma; MDA-MB-231 breast; RXF 393 renal; SF-268 CNS; SF-295 CNS; SF-539 CNS; UACC-257 melanoma; M14 melanoma.
Assay in all cases: NCI-60 one-dose screen, 48 h (100 = growth as untreated, 0 = no growth, -100 = all killed)
What all share (conditions): 10 µM unless noted

For the compound `CC(=O)c1cc(C(=O)N2c3ccccc3Sc3ccccc32)n2c1ccc1ccccc12`, the growth in the test on NCI-H23 lung is 79.1%; in the test on NCI-H226 lung, 60.4%; in the test on NCI-H322M lung, 89.9%; in the test with HOP-62 NSCLC, 56%; in the test with NCI-H460 lung, 37.9%; with HOP-92 NSCLC, 85.2%. The growth in the test with NCI-H522 lung is -1.14% (active); in the test on A549/ATCC NSCLC, 59%; in the test on 786-0 renal, 60.6%; with COLO 205 colon, 40%; with DU-145 prostate, 75%; in the test on K-562 leukemia, 23.6%. Besides, the growth in the test with MALME-3M melanoma is 62%; in the test with MDA-MB-231 breast, 97.4%; with RXF 393 renal, 66.9%; in the test on SF-268 CNS it was 67.5%; in the test with SF-295 CNS it was 41%; in the test with SF-539 CNS it was 69.1%. Further, the growth in the test with UACC-257 melanoma was 51.8%; in the test with M14 melanoma it was 40.8%.

`O=C(CSc1nnc(-c2cccs2)n1-c1ccccc1)Nc1ccccc1`: the growth in the test on NCI-H23 lung is 86%; with NCI-H226 lung it was 64.4%; with NCI-H322M lung, 84%; in the test on HOP-62 NSCLC it was 46.7%; with NCI-H460 lung, 81.8%; in the test with HOP-92 NSCLC, 53.3%. In addition, the growth with NCI-H522 lung is 57.7%; in the test on A549/ATCC NSCLC, 87.7%; in the test on 786-0 renal, 85.1%; with COLO 205 colon it was 104%; with DU-145 prostate it was 83.3%; in the test with K-562 leukemia, 49.6%. Moreover, the growth in the test with MALME-3M melanoma is 35.2%; in the test on MDA-MB-231 breast, 76.4%; in the test on RXF 393 renal, 59.8%; in the test on SF-268 CNS, 60%; with SF-295 CNS, 90.1%; in the test on SF-539 CNS, 60.7%. Besides, the growth in the test with UACC-257 melanoma is 85.4%; in the test with M14 melanoma, 88.2%.

Regarding `Cc1nc(/N=C(N)/N=C(\N)c2cccc(Br)c2)sc1C`, the growth in the test with NCI-H23 lung is 59.7%; with NCI-H226 lung it was 73.1%; in the test on NCI-H322M lung, 86.2%; in the test with HOP-62 NSCLC, 50%; in the test on NCI-H460 lung, 30.1%; in the test on HOP-92 NSCLC it was 88%. Also, the growth in the test with NCI-H522 lung was 45.7%; in the test on A549/ATCC NSCLC, 56.8%; in the test on 786-0 renal it was 75.2%; in the test with COLO 205 colon it was 55.6%; in the test with DU-145 prostate, 57.9%; in the test on K-562 leukemia it was 15.9%. Besides, the growth in the test on MALME-3M melanoma is 62%; in the test on MDA-MB-231 breast it was 76.5%; in the test with RXF 393 renal it was 56.9%; in the test with SF-268 CNS it was 80%; with SF-295 CNS, 8.89% (active); in the test on SF-539 CNS, 37.8%. Moreover, the growth in the test with UACC-257 melanoma was 88.3%; in the test with M14 melanoma it was 47.1%.

For the compound `CCOC(=O)C1=C(C)NC(C)=C(C(=O)OC(C)C)C1c1cccc(C#N)c1` (stereo not given), the growth with NCI-H23 lung was 96.7%; with NCI-H226 lung, 98.1%; with NCI-H322M lung, 100%; in the test with HOP-62 NSCLC, 101%; in the test on NCI-H460 lung it was 101%; in the test on HOP-92 NSCLC it was 114%. Besides, the growth in the test with NCI-H522 lung was 92.7%; in the test on A549/ATCC NSCLC, 100%; with 786-0 renal, 90.6%; in the test on COLO 205 colon, 114%; in the test on DU-145 prostate, 104%; with K-562 leukemia, 93.9%. The growth with MALME-3M melanoma is 97.2%; in the test on MDA-MB-231 breast, 95.2%; in the test with RXF 393 renal it was 90.8%; in the test on SF-268 CNS it was 96.9%; in the test with SF-295 CNS, 106%; with SF-539 CNS, 104%. For the same compound, the growth with UACC-257 melanoma is 104%; with M14 melanoma it was 105%.

With `Cc1ccc(S(=O)(=O)NCCCNc2nccc(-c3[nH]c(-c4ccccc4)nc3-c3ccc(F)c(O)c3)n2)cc1`, the growth in the test on NCI-H23 lung was 96.2%; in the test with NCI-H226 lung, 93.2%; with NCI-H322M lung, 109%; in the test with HOP-62 NSCLC, 112%; in the test with NCI-H460 lung, 82.1%; with HOP-92 NSCLC it was 93.7%. Also, the growth in the test with NCI-H522 lung is 80.1%; in the test on A549/ATCC NSCLC, 80.4%; with 786-0 renal, 104%; with COLO 205 colon, 91.9%; in the test on DU-145 prostate, 98.6%; with K-562 leukemia it was 30.4%. For the same compound, the growth is 2.9% (active) with MALME-3M melanoma; 71.1% in the test on MDA-MB-231 breast; 97.9% in the test on RXF 393 renal; 105% in the test with SF-268 CNS; 94.9% in the test with SF-295 CNS; 105% in the test with SF-539 CNS. Besides, the growth is 23.8% with UACC-257 melanoma and 22.9% with M14 melanoma.

Take `O=S(=O)(NCCCNc1nccc(-c2[nH]c(-c3ccccc3)nc2-c2ccc(F)c(O)c2)n1)c1cccc(F)c1`: the growth was 90.4% in the test with NCI-H23 lung; 96.7% in the test on NCI-H226 lung; 103% in the test with NCI-H322M lung; 116% with HOP-62 NSCLC; 78% in the test on NCI-H460 lung; 94.6% with HOP-92 NSCLC. The growth is 87.5% in the test with NCI-H522 lung; 92.4% in the test with A549/ATCC NSCLC; 101% in the test on 786-0 renal; 96.3% in the test on COLO 205 colon; 100% in the test with DU-145 prostate; 49.3% in the test with K-562 leukemia. The growth in the test on MALME-3M melanoma is -2.58% (active); with MDA-MB-231 breast, 79.3%; in the test with RXF 393 renal it was 100%; in the test with SF-268 CNS, 103%; with SF-295 CNS, 85.2%; in the test with SF-539 CNS, 103%. The values for the growth with UACC-257 melanoma and in the test with M14 melanoma were 23.4% and 29.3%, respectively.

As for `O=C1C(SCc2ccccc2)=C(Cl)CN1c1ccccc1`, the growth with NCI-H23 lung is 95.6%; in the test with NCI-H226 lung, 101%; in the test on NCI-H322M lung it was 97.3%; in the test on HOP-62 NSCLC, 104%; with NCI-H460 lung, 102%; with HOP-92 NSCLC, 94.5%. Besides, the growth was -48.8% (active) with NCI-H522 lung; 106% in the test on A549/ATCC NSCLC; 104% in the test on 786-0 renal; 130% in the test with COLO 205 colon; 102% in the test on DU-145 prostate; 62% with K-562 leukemia. Further, the growth is 94.6% in the test with MALME-3M melanoma; 93.1% with MDA-MB-231 breast; 105% with RXF 393 renal; 105% with SF-268 CNS; 97.8% in the test with SF-295 CNS; 95% in the test on SF-539 CNS. Besides, the growth in the test with UACC-257 melanoma is 106%; in the test with M14 melanoma it was 97.7%.

As to `O=C(CSc1nnc(-c2ccc(Cl)cc2)n1-c1ccccc1)Nc1cccc(F)c1`, the growth in the test with NCI-H23 lung is 23.6%; in the test on NCI-H226 lung, 20.9%; in the test with NCI-H322M lung, 36.7%; in the test with HOP-62 NSCLC, 50.3%; with NCI-H460 lung, 17.4%; with HOP-92 NSCLC it was 57.8%. Moreover, the growth with NCI-H522 lung is 52.2%; in the test with A549/ATCC NSCLC, 2.72% (active); in the test with 786-0 renal, 0.989% (active); in the test with COLO 205 colon, 80.1%; with DU-145 prostate, 58.1%; in the test on K-562 leukemia it was 48%. The growth is 52.7% in the test on MALME-3M melanoma; 27% in the test with MDA-MB-231 breast; 25.6% in the test on RXF 393 renal; 56.2% in the test with SF-268 CNS; 9.38% (active) with SF-295 CNS; -1.04% (active) with SF-539 CNS. In addition, the results for the growth with UACC-257 melanoma and in the test with M14 melanoma were 85.9% and 62.9%, respectively.
